BAZ2B block – inhibitors of human BAZ2B bromodomain | Q9UIF8 | AlphaScreen BAZ2B-H3K14Ac peptide displacement | Potency, µM (top dose mostly 114 µM), for inactives: at the highest dose activity change, negative = inhibition, actives largely listed as inhibitors | 4.4% of 360,000 active; further: on the % scale 0 is the no-effect control and ±100 the full control effect; nearly all actives have a fitted effect of over 60% in size
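Inhibition is scored as reduced AlphaScreen emission. The BAZ2B/b-H3(5-23)K14Ac complex (50 nM each) in PBS pH 7.4, 0.01% Tween-20 meets compound (up to 110 uM) for 30 min at RT before bead addition.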
GLS inh – inhibitors of human glutaminase (GLS); Potency, µM (series often up to 45.5 µM), for inactives: at the highest dose activity change, negative = inhibition, most hits filed as inhibitors; 0.21% of 410,000 active; AID 624170; GLS enzymatic activity, qHTS titration; further: on the % scale 0 is the no-effect control and ±100 the full control effect
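Assay buffer: 45 mM KH2PO4 pH 8.2, 0.02% Tween-20. hKGA acts on L-glutamine (1 mM solution added); product glutamate is reported by an oxidase/peroxidase Amplex Red coupling, with fluorescence taken at baseline and 30 min.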
G9a inh – G9a (human) methyltransferase inhibition | Q96KQ7 | G9a H3K9 monomethylation, AlphaScreen, 2 h | Potency, µM (highest dose often 102 µM), without a hit: top-dose activity, negative = inhibition, hits mostly inhibitors | 8.8% of 350,000 active; further: on the % scale 0 is the no-effect control and ±100 the full control effect; nearly all actives have a fitted effect of over 75% in size
Target sequence (Q96KQ7 913-1193 limits assumed): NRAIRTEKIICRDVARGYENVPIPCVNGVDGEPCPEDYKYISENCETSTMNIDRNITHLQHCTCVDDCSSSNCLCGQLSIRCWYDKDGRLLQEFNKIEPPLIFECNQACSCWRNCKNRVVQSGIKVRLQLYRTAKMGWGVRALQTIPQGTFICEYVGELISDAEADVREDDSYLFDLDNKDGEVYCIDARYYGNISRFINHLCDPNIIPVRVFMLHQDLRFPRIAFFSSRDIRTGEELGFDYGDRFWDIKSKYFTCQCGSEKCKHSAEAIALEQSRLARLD
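Methyltransferase reactions run at room temperature for 2 h (20 nM enzyme, 500 nM biotin-H3K9 peptide, 20 uM SAM) after a 15 min compound preincubation; product detected by AlphaScreen beads and anti-H3K9me1 antibody.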
JMJD2A Tudor – JMJD2A Tudor domain (human) inhibition | O75164 | AlphaScreen JMJD2A-Tudor / H3K4me3 peptide binding | Potency, µM (doses to about 114 µM), without a hit: top-dose activity change, negative = inhibition, most hits filed as inhibitors | 4.4% of 390,000 active | AID 504339; further: on the % scale 0 is the no-effect control and ±100 the full control effect; nearly all actives have a fitted effect of over 50% in size
HP1b binding inh – HP1-beta chromodomain-methylated histone interaction inhibition | P83916 | AlphaScreen HP1-beta / biotin-H3K9me3 peptide binding | Potency, µM (doses to about 114 µM), for the others: top-dose activity change, negative = inhibition, most hits filed as inhibitors | 0.56% of 390,000 active | AID 540317; further: nearly all actives have a fitted effect of over 70% in size
Target sequence (P83916 whole entry, looked up): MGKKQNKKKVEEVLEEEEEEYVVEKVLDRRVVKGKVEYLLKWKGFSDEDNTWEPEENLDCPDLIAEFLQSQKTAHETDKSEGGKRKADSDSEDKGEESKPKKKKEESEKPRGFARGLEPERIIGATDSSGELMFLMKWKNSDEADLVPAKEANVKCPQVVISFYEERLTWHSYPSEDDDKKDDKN
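HP1-beta protein (50 nM final) preincubated 30 min at room temperature with biotinylated H3(1-18)K9me3 peptide (50 nM) in PBS pH 7.4, 0.01% Tween-20, then compound added for 30 min. AlphaScreen streptavidin donor/nickel chelate acceptor beads (10 ug/mL final), 30 min dark, luminescence read.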
The depositor's hits bear a star; ? = inconclusive; nt = no result given; [ ] = dose if it differs, or a comment. In the library only some 10% were active in any assay of this set; here they are far more common. The call rests on the fitted dose curve; in most records, active means well fitted curve in the direction sought with a large enough effect; inconclusive means small, poorly fitted or top-dose-only effect, or another doubt; inactive means no such curve, though single readings can be large; an effect the other way counts as inactive or inconclusive. Potency means the concentration at half of the fitted maximal effect.

SMILES	BAZ2B block	GLS inh	G9a inh	JMJD2A Tudor	HP1b binding inh
CCOC(=O)C1CCCN(Cc2nc(N)nc(Nc3ccc(OC)cc3)n2)C1 (stereo unspecified)	?	41%	-8%[12.7 µM]	20µM*	-22%
COc1ccc(C2=NOC(CNC(N)=S)C2)cc1 (stereo unspecified)	-14%	7%	?	-19%	38%
CCN(CC)CCNC(=O)c1c(O)c2cccc3c2n(c1=O)CCC3	-13%	-6%	56µM*	-20%	10%
COc1ccc(C(=O)NNC(=O)CCCCC(=O)NNC(=O)c2ccc(OC)cc2)cc1	nt	19%	?	-13%	25%
O=C(COc1ccc2ccccc2c1)NNC(=O)c1cnccn1	-23%	2%	0.63µM*	-6%	48%
NC(=S)C1COc2ccccc2O1 (stereo unspecified)	-9%	-14%	45µM*	2%	-7%
COc1ccc(OCC(=O)NC(CC(=O)O)c2ccc(OC)c(OC)c2)cc1 (stereo unspecified)	nt	-3%	-44%	-13%	5%
COc1ccc2nc(N/C(N)=N/C(=S)Nc3cccc(C)c3)nc(C)c2c1	7%	15%	13%[59 µM]	-24%	9%
CCN(CC)CCNC(=O)c1cc(Nc2ccc(OC)c(OC)c2)nc2ccccc12	40µM*	11%	71µM*	?	-15%
O=C(NCc1ccccc1)C12CN(Cc3ccccc3)CC1C(c1cccc([N+](=O)[O-])c1)=NO2 (stereo unspecified)	?	-3%	8.9µM*	-22%	16%
CCC(CC)c1nnc(NC(=O)c2ccc([N+](=O)[O-])cc2)s1	-26%	9%	?	-14%	0%
Cc1nn(C)c(C)c1N=Cc1c(O)ccc2ccccc12	-4%	7%	?	-35%	2%
COCCN(C(=O)CSc1nnc(Nc2ccccc2F)s1)c1c(N)n(Cc2ccccc2)c(=O)[nH]c1=O	-2%	8%	14µM*	-16%[57.1 µM]	3%
COc1ccc(Nc2nc3ccccc3c(=O)[nH]2)cc1	-26%	-3%	79µM*	-13%[11.4 µM]	-4%
Cc1ccc(NC(N)=S)cc1C	6%	13%	13%[59 µM]	-6%[57.1 µM]	40%
O=C(C1=C(O)C(=O)N(CCN2CCOCC2)C1c1cccnc1)c1cc2ccccc2o1 (stereo unspecified)	?	5%	28µM*	?	33%
NC(=O)c1nsc(C(=O)N(CC(=O)NCc2ccccc2)c2cccc(F)c2)c1N	-10%	-7%	22%	-9%	27%
CCOC(=O)c1c(C)oc2ccc(NS(=O)(=O)c3ccc(C(=O)O)cc3)cc12	?	13%	nt	-9%	5%
O=C(NC(=S)Nc1ccc(N2CCOCC2)cc1)c1cccc(Cl)c1	18µM*	3%	28µM*	?	?
O=C(NC1CC1)c1ccc(CS(=O)c2ccc(Br)cc2)o1 (stereo unspecified)	-10%	0%	-10%[59 µM]	-14%	58%
COc1ccc(C2c3sc(=O)[nH]c3SC3C4CCC(C4)C23)cc1 (stereo unspecified)	?	1%	?	-30%	-7%
CC(C)CC(=O)/C(=C\c1ccc(Cl)cc1Cl)n1cncn1	-4%	-3%	79µM*	-18%	35%
COc1ccc(N2CCN(CCCNS(=O)(=O)c3c(C)noc3/C=C/N(C)C)CC2)cc1	35µM*	nt	?	nt	nt
COc1ccc(N2CC(C(=O)OCC(=O)c3ccc(C)cc3)CC2=O)cc1 (stereo unspecified)	-11%	0%	nt	-4%	28%
CCOC(=O)c1c(C)[nH]c(C)c1C(=O)COC(=O)c1ccc(Cl)c(S(=O)(=O)NCc2ccccc2)c1	?	-7%	?	56µM*	-36%
Cc1ccc(/C=C2\SC(=S)N(CCCC(=O)Nc3cccc(C(=O)O)c3)C2=O)cc1	-25%	25%	56%	40µM*	?
COc1ccc(NC(=O)CSc2nnc(-c3ccncc3)n2-c2ccccc2)cc1	1%	-7%	?	-16%	8%
Cc1ccnc(NC(=O)C2CC(=O)N(c3ccc4c(c3)OCCO4)C2)c1 (stereo unspecified)	79µM*	1%	19%	-14%	14%
COc1ccc(Cl)cc1NC(=O)c1c(C(=O)Nc2cccc(C)c2C)sc2nc(C)cc(=O)n12	-3%	-11%	11µM*	-6%	5%
O=C(Oc1ccccc1)c1cccc(C(=O)Oc2ccccc2)c1	nt	-11%[99.4 µM]	nt	nt	nt

Screens deposited in PubChem BioAssay by National Center for Advancing Translational Sciences (NCATS).
